Laboratory results taken from PubChem BioAssay (EPA / NIEHS).
The source made the active and inactive calls. Rule for the calls: active = hit-call score of the fitted dose curve at least 0.9, where 1 is the maximum; inactive = score below 0.9.

What was measured:
[1] = read-out: Macrophage colony-stimulating factor (MCSF), CSF1 (gene 1435); assay: BSK_hDFCGF_MCSF: BioMAP Diversity Plus: hDFCGF Assay for Macrophage colony-stimulating factor (MCSF) Biomarker Activity (AID 2283060); settings: primary human foreskin fibroblasts; actives raise or lower the signal
Outline: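 Human foreskin primary fibroblasts were treated with test chemical for 24 h, and M-CSF was then measured by ELISA. Data were fitted bidirectionally against DMSO as the negative control and activity baseline.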

[2] = BSK_hDFCGF_SRB: Viability Assessment in the BioMAP Diversity Plus: hDFCGF Assay (AID 2283061); settings: primary human foreskin fibroblasts;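 note: cells exposed to compound for 24 h before the read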
Outline: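 Human foreskin primary fibroblasts were treated with compound and assessed 24 h after dosing. Total protein was measured by sulforhodamine B staining (0.1% SRB after 10% TCA fixation, 560 nm read) as a cytotoxicity marker, with bidirectional fitting against DMSO baseline.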

[3] = read-out: TIMP metallopeptidase inhibitor 1 (TIMP1), TIMP1 (gene 7076); assay: BSK_hDFCGF_TIMP1: BioMAP Diversity Plus: hDFCGF Assay for TIMP metallopeptidase inhibitor 1 (TIMP1) Biomarker Activity (AID 2283062); settings: primary human foreskin fibroblasts; actives raise or lower the signal
Outline: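 Primary human foreskin fibroblasts in the hDFCGF system were dosed with compound for 24 h, then TIMP-1 was measured by ELISA. Activity was fitted bidirectionally relative to DMSO control; parallel SRB staining assessed cytotoxicity.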

[4] = read-out: Monokine induced gamma interferon (MIG), CXCL9 (gene 4283); assay: BSK_hDFCGF_MIG: BioMAP Diversity Plus: hDFCGF Assay for Monokine induced gamma interferon (MIG) Biomarker Activity (AID 2283063); settings: primary human foreskin fibroblasts; actives raise or lower the signal
Outline: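 ELISA read-out of MIG from primary human dermal fibroblasts 24 h post-dosing. Gain or loss of signal fitted bidirectionally, DMSO as baseline.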

[5] = read-out: Matrix Metallopeptidase 1 (MMP1), MMP1 (gene 4312); assay: BSK_hDFCGF_MMP1: BioMAP Diversity Plus: hDFCGF Assay for Matrix Metallopeptidase 1 (MMP1) Biomarker Activity (AID 2283064); settings: primary human foreskin fibroblasts; actives raise or lower the signal
Outline: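 hDFCGF primary fibroblasts (human foreskin); chemical added; 24 h; MMP1 by ELISA; bidirectional fit vs DMSO.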

[6] = read-out: Vascular cell adhesion molecule 1 (VCAM1), VCAM1 (gene 7412); assay: BSK_hDFCGF_VCAM1: BioMAP Diversity Plus: hDFCGF Assay for Vascular cell adhesion molecule 1 (VCAM1) Biomarker Activity (AID 2283065); settings: primary human foreskin fibroblasts; actives raise or lower the signal
Outline: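 Primary human foreskin fibroblasts (hDFCGF system) were dosed with chemical and VCAM-1 was measured by ELISA 24 h later. Bidirectional curve fitting used DMSO as negative control and activity baseline.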

[7] = read-out: Plasminogen activator inhibitor-1 (PAI1), SERPINE1 (gene 5054); assay: BSK_hDFCGF_PAI1: BioMAP Diversity Plus: hDFCGF Assay for Plasminogen activator inhibitor-1 (PAI1) Biomarker Activity (AID 2283066); settings: primary human foreskin fibroblasts; actives raise or lower the signal
Outline: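 Human foreskin fibroblasts in the hDFCGF system were dosed with compound for 24 h; PAI-1 was quantified by ELISA. Bidirectional curve fitting used DMSO as negative control and baseline.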

[8] = read-out: Intercellular Adhesion Molecule 1 (ICAM1), ICAM1 (gene 3383); assay: BSK_KF3CT_ICAM1: BioMAP Diversity Plus: KF3CT Assay for Intercellular Adhesion Molecule 1 (ICAM1) Biomarker Activity (AID 2283067); settings: primary human keratinocytes with fibroblasts; actives raise or lower the signal
Outline: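 Human keratinocyte plus foreskin fibroblast primary co-culture was exposed to chemical for 24 h. ICAM-1 was then quantified by ELISA, and the data were fit bidirectionally against DMSO as the negative control and baseline.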

[9] = read-out: Interferon-gamma inducible Protein 10 (IP10), CXCL10 (gene 3627); assay: BSK_KF3CT_IP10: BioMAP Diversity Plus: KF3CT Assay for Interferon-gamma inducible Protein 10 (IP10) Biomarker Activity (AID 2283068); settings: primary human keratinocytes with fibroblasts; actives raise or lower the signal
Outline: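 ELISA read-out of IP-10 after 24 h chemical dosing of human skin primary co-culture (keratinocytes, foreskin fibroblasts). Gain or loss of signal relative to DMSO, bidirectional curve fit.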

[10] = BSK_KF3CT_SRB: Viability Assessment in the BioMAP Diversity Plus: KF3CT Assay (AID 2283069); settings: primary human keratinocytes with fibroblasts;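 note: fitted for both signal gain and loss against DMSO baseline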
Outline: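 Keratinocytes co-cultured with foreskin fibroblasts (human primary); chemical added, 24 h; fix 10% TCA, stain 0.1% SRB, A560. Bidirectional fit vs DMSO.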

[11] = read-out: Interleukin-1 alpha (IL1a), IL1A (gene 3552); assay: BSK_KF3CT_IL1a: BioMAP Diversity Plus: KF3CT Assay for Interleukin-1 alpha (IL1a) Biomarker Activity (AID 2283070); settings: primary human keratinocytes with fibroblasts; actives raise or lower the signal
Outline: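 Chemicals were dosed onto co-cultured human keratinocytes and foreskin fibroblasts, IL-1a was quantified by ELISA at 24 h, and activity was fitted in both directions relative to DMSO controls.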

[12] = read-out: TIMP metallopeptidase inhibitor 2 (TIMP2), TIMP2 (gene 7077); assay: BSK_KF3CT_TIMP2: BioMAP Diversity Plus: KF3CT Assay for TIMP metallopeptidase inhibitor 2 (TIMP2) Biomarker Activity (AID 2283071); settings: primary human keratinocytes with fibroblasts; actives raise or lower the signal
Outline: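 Human primary keratinocyte/foreskin fibroblast co-culture dosed with chemical and sampled at 24 h. TIMP-2 levels quantified by ELISA; bidirectional fitting against DMSO negative control as baseline.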

[13] = read-out: C-C motif chemokine 2 (Homo sapiens) (UniProt P13500); assay: BSK_KF3CT_MCP1: BioMAP Diversity Plus: KF3CT Assay for Monocyte Chemoattractant Protein 1 (MCP1/CCL2) Biomarker Activity (AID 2283073); settings: primary human keratinocytes with fibroblasts; actives raise or lower the signal
Outline: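 Human keratinocyte plus foreskin fibroblast primary co-culture exposed to chemical for 24 h. MCP-1 levels measured by ELISA. Bidirectional curve fitting relative to DMSO negative control as baseline.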

[14] = read-out: Matrix Metallopeptidase 9 (MMP9), MMP9 (gene 4318); assay: BSK_KF3CT_MMP9: BioMAP Diversity Plus: KF3CT Assay for Matrix Metallopeptidase 9 (MMP9) Biomarker Activity (AID 2283074); settings: primary human keratinocytes with fibroblasts; actives raise or lower the signal
Outline: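 Human keratinocyte/foreskin fibroblast co-culture; compound added; 24 h; MMP-9 by ELISA; bidirectional fit vs DMSO baseline.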

[15] = read-out: urokinase plasminogen activator (uPA), PLAU (gene 5328); assay: BSK_KF3CT_uPA: BioMAP Diversity Plus: KF3CT Assay for urokinase plasminogen activator (uPA) Biomarker Activity (AID 2283075); settings: primary human keratinocytes with fibroblasts; actives raise or lower the signal
Outline: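 ELISA readout of uPA, analyzed for signal gain or loss relative to DMSO, from a human primary keratinocyte–foreskin fibroblast co-culture measured 24 h after chemical treatment.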

CD40, CD40 (gene 958) = assay: BSK_LPS_CD40: BioMAP Diversity Plus: LPS Assay for CD40 Biomarker Activity (AID 2283076); settings: primary human HUVEC with PBMC; actives raise or lower the signal
Outline: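 Primary human umbilical vein endothelial cells co-cultured with peripheral blood mononuclear cells, LPS-stimulated, were dosed with chemical and read 24 h later. CD40 levels were measured by ELISA and fitted bidirectionally against DMSO as negative control and baseline.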

[16] = read-out: E-selectin (Homo sapiens) (UniProt P16581); assay: BSK_LPS_Eselectin: BioMAP Diversity Plus: LPS Assay for Eselectin Biomarker Activity (AID 2283077); settings: primary human HUVEC with PBMC; actives raise or lower the signal
Outline: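 Human umbilical vein endothelial cells co-cultured with peripheral blood mononuclear cells under LPS stimulation; E-selectin measured by ELISA 24 h after chemical dosing. Activity fitted bidirectionally against DMSO as negative control and baseline.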

[17] = read-out: Interleukin-8 (IL8), CXCL8 (gene 3576); assay: BSK_LPS_IL8: BioMAP Diversity Plus: LPS Assay for Interleukin-8 (IL8) Biomarker Activity (AID 2283078); settings: primary human HUVEC with PBMC; actives raise or lower the signal
Outline: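 Human umbilical vein endothelial cells co-cultured with PBMC were stimulated with LPS; IL-8 levels were measured by ELISA 24 h after chemical dosing. Activity was fitted bidirectionally against DMSO as negative control and baseline.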

[18] = BSK_LPS_SRB: Viability Assessment in the BioMAP Diversity Plus: LPS Assay (AID 2283079); settings: primary human HUVEC with PBMC;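 note: total protein by sulforhodamine B absorbance as a cytotoxicity measure; measured one day after compound addition; fitted in both directions against DMSO so loss or gain of signal counts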
Outline: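 Human umbilical vein endothelial cells co-cultured with PBMC (LPS system) were dosed for 24 h. Total protein was stained with 0.1% sulforhodamine B after 10% TCA fixation, read at 560 nm, and fitted bidirectionally against DMSO baseline.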

[19] = read-out: Interleukin-1 alpha (IL1a), IL1A (gene 3552); assay: BSK_LPS_IL1a: BioMAP Diversity Plus: LPS Assay for Interleukin-1 alpha (IL1a) Biomarker Activity (AID 2283080); settings: primary human HUVEC with PBMC; actives raise or lower the signal
Outline: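 Human umbilical vein endothelial cells co-cultured with peripheral blood mononuclear cells were LPS-stimulated and exposed to test chemicals for 24 h. IL-1 alpha was quantified by ELISA, with bidirectional curve fitting against DMSO as the negative control and baseline.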

Measured: outcome

Sequence of E-selectin (Homo sapiens) (P16581 whole entry, looked up): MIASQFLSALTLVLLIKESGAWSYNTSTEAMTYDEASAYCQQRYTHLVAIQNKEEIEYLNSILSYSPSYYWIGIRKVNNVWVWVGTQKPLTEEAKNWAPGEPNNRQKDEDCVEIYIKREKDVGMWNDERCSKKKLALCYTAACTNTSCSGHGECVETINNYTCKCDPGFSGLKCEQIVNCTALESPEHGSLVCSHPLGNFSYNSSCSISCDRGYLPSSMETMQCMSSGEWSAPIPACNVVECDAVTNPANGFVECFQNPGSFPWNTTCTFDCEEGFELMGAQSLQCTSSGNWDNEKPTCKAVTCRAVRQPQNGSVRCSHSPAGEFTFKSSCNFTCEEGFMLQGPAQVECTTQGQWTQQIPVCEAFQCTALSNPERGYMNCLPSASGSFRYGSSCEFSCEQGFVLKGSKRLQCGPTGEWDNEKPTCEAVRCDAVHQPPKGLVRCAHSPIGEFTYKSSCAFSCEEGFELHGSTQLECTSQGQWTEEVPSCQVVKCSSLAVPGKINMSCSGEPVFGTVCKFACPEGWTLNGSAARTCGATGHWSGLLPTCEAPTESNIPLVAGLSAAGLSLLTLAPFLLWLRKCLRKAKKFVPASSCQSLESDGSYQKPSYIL

C=C(C)C(=O)OCC(F)(F)C(F)(F)C(F)(F)C(F)F
inactive: all assays above

O=C(F)C1(F)C(F)(F)C(F)(F)C(F)(F)C(F)(F)C1(F)F
inactive: all assays above

OCC(F)(F)C(F)(F)C(F)(F)C(F)(F)C(F)(F)C(F)(F)CO
inactive: all assays above
